In publication PMC7862700, “An all-to-all approach to the identification of sequence-specific readers for epigenetic DNA modifications on cytosine”:

What was measured:
Experiment in all cases: DAPPL (digital affinity profiling via proximity ligation, sequencing); 10 mM Tris-HCl pH 7.5, 50 mM NaCl, 1 mM DTT, 4% glycerol, room temperature, 30 min; GST-TFs on glutathione beads, 16-mer random dsDNA library, 0.1% formaldehyde crosslink after washing; high values mean tight binding
[1] = target: T1, FLI1 (Homo sapiens, UniProt Q01543 1-452); conditions: protein: recombinant; tags: N-terminal GST; dsDNA, one strand shown
T1 sequence: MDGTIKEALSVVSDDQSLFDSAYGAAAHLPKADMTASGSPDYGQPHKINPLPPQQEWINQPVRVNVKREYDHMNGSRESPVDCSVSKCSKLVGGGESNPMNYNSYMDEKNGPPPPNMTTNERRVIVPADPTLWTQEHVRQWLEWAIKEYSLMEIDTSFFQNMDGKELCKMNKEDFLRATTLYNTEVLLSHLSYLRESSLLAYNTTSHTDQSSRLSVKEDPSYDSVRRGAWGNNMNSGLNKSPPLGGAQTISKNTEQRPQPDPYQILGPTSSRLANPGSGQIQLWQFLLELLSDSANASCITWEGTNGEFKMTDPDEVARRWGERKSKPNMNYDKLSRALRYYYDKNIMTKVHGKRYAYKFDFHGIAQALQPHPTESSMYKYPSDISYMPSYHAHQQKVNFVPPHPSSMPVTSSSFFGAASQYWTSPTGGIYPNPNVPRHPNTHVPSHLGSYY
Method in brief: (§1)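 Sequencing on an Illumina NextSeq500 followed washing, crosslinking with 0.1% formaldehyde, proximity ligation (BsaI/T4 ligase, 1 h, 37 °C) and PCR amplification of pools that had been incubated for 30 min at room temperature with 200 nmole of a random double-stranded 16-mer DNA library in Tris/NaCl/DTT/glycerol buffer. Each pool held DNA-barcoded human transcription factors, expressed in yeast as GST fusions and captured on glutathione beads, plus a tag-only sample. Binding signal is a hexamer's read frequency for a factor divided by its frequency in the tag-only sample.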

[2] = target: T2, ELK1 (Homo sapiens, UniProt P19419 1-428); conditions: protein: recombinant; tags: N-terminal GST; dsDNA, one strand shown
T2 sequence: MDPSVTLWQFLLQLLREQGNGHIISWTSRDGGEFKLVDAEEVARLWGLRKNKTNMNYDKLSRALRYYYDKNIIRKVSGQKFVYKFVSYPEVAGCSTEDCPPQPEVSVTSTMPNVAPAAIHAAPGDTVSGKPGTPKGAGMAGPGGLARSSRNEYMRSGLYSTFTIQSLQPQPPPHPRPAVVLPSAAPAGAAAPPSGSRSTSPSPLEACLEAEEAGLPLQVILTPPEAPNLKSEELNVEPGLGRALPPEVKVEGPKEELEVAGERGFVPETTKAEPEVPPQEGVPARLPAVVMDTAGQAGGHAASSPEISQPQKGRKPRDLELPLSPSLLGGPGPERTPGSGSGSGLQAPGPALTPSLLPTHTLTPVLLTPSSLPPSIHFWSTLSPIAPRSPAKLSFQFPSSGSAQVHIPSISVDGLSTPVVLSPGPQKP
Method in brief: as §1

[3] = target: T3, GABPA (Homo sapiens, UniProt Q06546 1-454); conditions: protein: recombinant; tags: N-terminal GST; dsDNA, one strand shown
T3 sequence: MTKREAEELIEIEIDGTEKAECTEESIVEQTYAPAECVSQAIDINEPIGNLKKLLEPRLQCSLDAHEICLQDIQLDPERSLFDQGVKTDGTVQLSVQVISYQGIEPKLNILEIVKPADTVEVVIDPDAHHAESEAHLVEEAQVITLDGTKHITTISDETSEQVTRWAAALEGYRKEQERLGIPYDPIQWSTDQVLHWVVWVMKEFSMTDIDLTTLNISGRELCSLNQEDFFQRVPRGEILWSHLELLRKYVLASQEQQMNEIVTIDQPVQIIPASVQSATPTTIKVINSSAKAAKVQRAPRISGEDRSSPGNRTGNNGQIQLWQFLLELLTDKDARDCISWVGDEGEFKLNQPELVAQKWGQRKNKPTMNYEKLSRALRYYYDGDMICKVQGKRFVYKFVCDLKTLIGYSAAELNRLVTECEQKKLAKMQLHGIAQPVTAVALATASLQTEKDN
Method in brief: as §1

[4] = target: T4, ERG (Homo sapiens, UniProt P11308 1-479); conditions: protein: recombinant; tags: N-terminal GST; dsDNA, one strand shown
T4 sequence: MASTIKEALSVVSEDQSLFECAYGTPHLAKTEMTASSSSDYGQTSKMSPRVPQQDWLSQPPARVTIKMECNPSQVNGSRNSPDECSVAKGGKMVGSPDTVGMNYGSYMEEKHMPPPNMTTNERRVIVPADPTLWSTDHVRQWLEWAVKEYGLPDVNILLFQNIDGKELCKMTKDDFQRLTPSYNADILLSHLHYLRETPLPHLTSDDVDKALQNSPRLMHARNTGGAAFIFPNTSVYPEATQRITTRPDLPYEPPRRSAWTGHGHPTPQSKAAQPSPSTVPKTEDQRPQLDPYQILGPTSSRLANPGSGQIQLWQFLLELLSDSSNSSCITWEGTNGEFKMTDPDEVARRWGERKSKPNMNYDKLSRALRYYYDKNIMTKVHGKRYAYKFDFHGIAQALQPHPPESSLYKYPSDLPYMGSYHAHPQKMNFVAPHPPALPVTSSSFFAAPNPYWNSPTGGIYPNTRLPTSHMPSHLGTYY
Method in brief: as §1

[5] = target: ELF1 (Homo sapiens, UniProt P32519 1-619); conditions: protein: recombinant; tags: N-terminal GST; dsDNA, one strand shown
Method in brief: as §1

[6] = target: T5, EHF (Homo sapiens, UniProt Q9NZC4 1-300); conditions: protein: recombinant; tags: N-terminal GST; dsDNA, one strand shown
T5 sequence: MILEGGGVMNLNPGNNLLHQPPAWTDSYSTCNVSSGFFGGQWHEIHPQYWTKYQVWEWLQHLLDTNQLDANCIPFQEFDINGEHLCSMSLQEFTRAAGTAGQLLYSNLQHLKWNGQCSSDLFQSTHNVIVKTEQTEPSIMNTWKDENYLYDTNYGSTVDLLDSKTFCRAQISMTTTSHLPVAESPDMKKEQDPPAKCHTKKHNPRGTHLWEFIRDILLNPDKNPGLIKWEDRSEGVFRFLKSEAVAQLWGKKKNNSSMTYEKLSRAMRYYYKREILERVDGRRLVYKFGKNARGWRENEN
Method in brief: as §1

[7] = target: SPI1 (Homo sapiens, UniProt P17947 1-270); conditions: protein: recombinant; tags: N-terminal GST; dsDNA, one strand shown
Method in brief: as §1

[8] = target: SPIB (Homo sapiens, UniProt Q01892 1-262); conditions: protein: recombinant; tags: N-terminal GST; dsDNA, one strand shown
Method in brief: as §1

[9] = target: T6, ELK3 (Homo sapiens, UniProt P41970 1-407); conditions: protein: recombinant; tags: N-terminal GST; dsDNA, one strand shown
T6 sequence: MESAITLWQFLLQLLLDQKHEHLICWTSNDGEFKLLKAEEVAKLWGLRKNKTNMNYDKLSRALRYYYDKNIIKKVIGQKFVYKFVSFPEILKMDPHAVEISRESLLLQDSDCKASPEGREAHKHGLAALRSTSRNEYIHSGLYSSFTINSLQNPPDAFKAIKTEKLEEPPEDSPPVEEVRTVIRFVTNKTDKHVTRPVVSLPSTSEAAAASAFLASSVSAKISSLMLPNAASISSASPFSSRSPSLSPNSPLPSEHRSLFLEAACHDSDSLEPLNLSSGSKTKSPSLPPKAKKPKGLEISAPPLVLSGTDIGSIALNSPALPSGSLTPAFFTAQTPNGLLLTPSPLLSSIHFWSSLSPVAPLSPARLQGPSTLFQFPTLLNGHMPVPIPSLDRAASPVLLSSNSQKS
Method in brief: as §1

[10] = target: T7, FEV (Homo sapiens, UniProt Q99581 1-238); conditions: protein: recombinant; tags: N-terminal GST; dsDNA, one strand shown
T7 sequence: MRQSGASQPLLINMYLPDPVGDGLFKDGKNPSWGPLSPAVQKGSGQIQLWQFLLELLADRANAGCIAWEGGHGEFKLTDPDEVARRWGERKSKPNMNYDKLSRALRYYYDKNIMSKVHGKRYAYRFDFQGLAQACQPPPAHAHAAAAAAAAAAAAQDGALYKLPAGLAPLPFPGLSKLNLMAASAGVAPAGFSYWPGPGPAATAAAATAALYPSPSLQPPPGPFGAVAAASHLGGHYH
Method in brief: as §1

[11] = target: ETV5 (Homo sapiens, UniProt P41161 1-510); conditions: protein: recombinant; tags: N-terminal GST; dsDNA, one strand shown
Method in brief: as §1

[12] = target: HSF1 (Homo sapiens, UniProt Q00613 1-529); conditions: protein: recombinant; tags: N-terminal GST; chain copies: 3; dsDNA, one strand shown
Method in brief: as §1

[13] = target: T8, SPIC (Homo sapiens, UniProt Q8N5J4 1-248); conditions: protein: recombinant; tags: N-terminal GST; dsDNA, one strand shown
T8 sequence: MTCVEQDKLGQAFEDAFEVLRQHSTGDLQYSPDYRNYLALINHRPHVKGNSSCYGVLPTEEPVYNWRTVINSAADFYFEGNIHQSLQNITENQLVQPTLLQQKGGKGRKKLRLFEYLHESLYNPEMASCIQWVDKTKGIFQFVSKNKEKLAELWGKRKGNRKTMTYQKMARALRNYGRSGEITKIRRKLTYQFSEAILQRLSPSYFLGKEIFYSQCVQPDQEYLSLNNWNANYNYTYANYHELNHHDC
Method in brief: as §1

[14] = target: ELF4 (Homo sapiens, UniProt Q99607 1-663); conditions: protein: recombinant; tags: N-terminal GST; dsDNA, one strand shown
Method in brief: as §1

[15] = target: T9, ELK4 (Homo sapiens, UniProt P28324-2 1-405); conditions: protein: recombinant; tags: N-terminal GST; dsDNA, one strand shown
T9 sequence: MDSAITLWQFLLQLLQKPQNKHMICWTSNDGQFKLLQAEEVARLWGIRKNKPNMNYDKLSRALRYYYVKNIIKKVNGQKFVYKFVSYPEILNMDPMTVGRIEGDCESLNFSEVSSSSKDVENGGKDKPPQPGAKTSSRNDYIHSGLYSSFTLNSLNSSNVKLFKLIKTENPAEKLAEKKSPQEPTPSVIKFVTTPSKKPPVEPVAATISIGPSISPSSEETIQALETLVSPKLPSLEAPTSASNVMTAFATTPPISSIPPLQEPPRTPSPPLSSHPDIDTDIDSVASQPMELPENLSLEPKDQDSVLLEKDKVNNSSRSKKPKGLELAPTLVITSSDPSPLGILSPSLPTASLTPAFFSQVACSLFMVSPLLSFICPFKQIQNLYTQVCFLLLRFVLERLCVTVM
Method in brief: as §1

[16] = target: T10, ETV2 (Homo sapiens, UniProt O00321 1-342); conditions: protein: recombinant; tags: N-terminal GST; dsDNA, one strand shown
T10 sequence: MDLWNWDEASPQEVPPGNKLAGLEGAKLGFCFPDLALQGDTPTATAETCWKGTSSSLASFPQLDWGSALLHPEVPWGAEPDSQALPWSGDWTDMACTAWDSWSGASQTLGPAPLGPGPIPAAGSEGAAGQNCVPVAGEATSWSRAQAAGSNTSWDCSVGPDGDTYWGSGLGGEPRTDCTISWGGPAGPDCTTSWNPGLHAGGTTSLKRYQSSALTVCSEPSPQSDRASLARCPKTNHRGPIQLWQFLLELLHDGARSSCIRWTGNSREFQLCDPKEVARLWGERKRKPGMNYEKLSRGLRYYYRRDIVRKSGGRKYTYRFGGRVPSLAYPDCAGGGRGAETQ
Method in brief: as §1

[17] = target: T11, ELF3 (Homo sapiens, UniProt P78545 1-371); conditions: protein: recombinant; tags: N-terminal GST; dsDNA, one strand shown
T11 sequence: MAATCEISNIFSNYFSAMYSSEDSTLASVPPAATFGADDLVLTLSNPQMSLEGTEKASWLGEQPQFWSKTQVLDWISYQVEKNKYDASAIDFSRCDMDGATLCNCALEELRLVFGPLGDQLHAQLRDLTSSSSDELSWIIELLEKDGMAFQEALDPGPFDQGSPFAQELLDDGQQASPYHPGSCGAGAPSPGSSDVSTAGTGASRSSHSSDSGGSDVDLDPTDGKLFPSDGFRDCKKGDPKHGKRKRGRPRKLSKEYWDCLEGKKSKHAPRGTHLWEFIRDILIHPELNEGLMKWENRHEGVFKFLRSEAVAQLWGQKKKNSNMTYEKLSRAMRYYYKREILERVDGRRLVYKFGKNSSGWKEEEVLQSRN
Method in brief: as §1

[18] = target: CRX (Homo sapiens, UniProt O43186 1-299); conditions: protein: recombinant; tags: N-terminal GST; dsDNA, one strand shown
Method in brief: as §1

[19] = target: ETV1 (Homo sapiens, UniProt P50549 1-477); conditions: protein: recombinant; tags: N-terminal GST; dsDNA, one strand shown
Method in brief: as §1

Chain of ETV5 (P41161 whole entry): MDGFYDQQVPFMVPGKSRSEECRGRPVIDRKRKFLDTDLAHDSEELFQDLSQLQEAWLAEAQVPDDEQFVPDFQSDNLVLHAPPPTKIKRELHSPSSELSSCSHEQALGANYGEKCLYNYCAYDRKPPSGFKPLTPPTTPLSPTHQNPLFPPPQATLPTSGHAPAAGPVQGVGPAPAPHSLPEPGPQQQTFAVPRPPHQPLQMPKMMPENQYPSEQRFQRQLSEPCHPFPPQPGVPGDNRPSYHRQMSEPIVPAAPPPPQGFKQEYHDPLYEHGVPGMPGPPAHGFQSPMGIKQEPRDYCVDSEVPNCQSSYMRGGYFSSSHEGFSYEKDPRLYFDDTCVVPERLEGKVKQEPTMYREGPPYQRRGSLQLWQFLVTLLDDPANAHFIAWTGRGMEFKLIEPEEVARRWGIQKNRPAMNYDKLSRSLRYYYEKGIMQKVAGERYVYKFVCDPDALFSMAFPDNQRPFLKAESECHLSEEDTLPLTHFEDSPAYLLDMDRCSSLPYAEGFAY
Chain of ETV1 (P50549 whole entry): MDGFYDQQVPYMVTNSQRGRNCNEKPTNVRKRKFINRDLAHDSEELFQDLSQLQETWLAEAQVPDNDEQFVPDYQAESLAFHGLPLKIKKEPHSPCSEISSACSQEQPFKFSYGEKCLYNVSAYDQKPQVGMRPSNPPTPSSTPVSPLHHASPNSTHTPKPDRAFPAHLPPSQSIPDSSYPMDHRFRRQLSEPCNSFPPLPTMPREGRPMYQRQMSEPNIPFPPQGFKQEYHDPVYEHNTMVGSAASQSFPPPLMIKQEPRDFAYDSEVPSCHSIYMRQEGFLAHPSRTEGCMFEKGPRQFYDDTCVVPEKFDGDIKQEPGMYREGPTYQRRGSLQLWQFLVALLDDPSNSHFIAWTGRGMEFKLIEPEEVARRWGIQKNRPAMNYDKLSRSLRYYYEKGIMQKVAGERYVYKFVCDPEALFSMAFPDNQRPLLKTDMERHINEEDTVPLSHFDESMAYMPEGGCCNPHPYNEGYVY
Chain of HSF1 (Q00613 whole entry): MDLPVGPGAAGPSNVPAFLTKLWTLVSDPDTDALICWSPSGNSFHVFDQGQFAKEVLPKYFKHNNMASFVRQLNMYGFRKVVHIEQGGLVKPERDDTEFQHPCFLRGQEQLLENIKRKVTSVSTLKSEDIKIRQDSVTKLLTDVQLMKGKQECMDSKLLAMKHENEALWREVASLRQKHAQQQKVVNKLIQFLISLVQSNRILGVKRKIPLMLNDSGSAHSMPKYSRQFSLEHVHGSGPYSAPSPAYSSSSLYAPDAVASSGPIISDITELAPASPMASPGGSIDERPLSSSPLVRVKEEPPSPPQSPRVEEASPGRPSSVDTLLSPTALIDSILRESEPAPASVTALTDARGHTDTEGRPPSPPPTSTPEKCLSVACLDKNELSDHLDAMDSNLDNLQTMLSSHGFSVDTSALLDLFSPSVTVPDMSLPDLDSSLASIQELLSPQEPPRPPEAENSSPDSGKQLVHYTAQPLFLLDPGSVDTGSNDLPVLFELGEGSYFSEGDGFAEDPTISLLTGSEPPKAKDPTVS
Chain of ELF4 (Q99607 whole entry): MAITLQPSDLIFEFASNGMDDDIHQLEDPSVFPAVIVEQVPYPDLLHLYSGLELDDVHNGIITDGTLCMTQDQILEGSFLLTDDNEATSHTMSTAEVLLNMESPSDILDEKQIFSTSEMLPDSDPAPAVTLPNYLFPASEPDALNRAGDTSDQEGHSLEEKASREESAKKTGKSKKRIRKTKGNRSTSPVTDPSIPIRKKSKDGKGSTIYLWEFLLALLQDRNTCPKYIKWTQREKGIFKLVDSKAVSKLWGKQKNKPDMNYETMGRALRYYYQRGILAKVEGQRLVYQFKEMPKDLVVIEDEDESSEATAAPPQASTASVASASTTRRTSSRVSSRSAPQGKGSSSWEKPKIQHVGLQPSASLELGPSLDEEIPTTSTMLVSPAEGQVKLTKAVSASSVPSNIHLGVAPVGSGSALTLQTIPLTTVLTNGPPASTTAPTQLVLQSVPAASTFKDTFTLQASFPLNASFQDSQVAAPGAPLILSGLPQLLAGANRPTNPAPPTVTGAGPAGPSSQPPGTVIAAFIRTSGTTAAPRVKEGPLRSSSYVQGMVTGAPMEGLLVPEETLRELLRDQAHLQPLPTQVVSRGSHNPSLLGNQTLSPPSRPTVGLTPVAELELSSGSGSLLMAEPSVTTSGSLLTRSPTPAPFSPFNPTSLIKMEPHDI
Chain of CRX (O43186 whole entry): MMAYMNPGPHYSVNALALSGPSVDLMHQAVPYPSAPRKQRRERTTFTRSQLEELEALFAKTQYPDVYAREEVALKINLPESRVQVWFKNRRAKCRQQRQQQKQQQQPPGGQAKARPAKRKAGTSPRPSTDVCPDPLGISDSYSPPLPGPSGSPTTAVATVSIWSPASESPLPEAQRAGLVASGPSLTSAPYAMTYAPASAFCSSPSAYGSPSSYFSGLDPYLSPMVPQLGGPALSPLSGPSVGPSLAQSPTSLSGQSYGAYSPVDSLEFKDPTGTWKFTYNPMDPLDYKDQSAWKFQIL
Chain of ELF1 (P32519 whole entry): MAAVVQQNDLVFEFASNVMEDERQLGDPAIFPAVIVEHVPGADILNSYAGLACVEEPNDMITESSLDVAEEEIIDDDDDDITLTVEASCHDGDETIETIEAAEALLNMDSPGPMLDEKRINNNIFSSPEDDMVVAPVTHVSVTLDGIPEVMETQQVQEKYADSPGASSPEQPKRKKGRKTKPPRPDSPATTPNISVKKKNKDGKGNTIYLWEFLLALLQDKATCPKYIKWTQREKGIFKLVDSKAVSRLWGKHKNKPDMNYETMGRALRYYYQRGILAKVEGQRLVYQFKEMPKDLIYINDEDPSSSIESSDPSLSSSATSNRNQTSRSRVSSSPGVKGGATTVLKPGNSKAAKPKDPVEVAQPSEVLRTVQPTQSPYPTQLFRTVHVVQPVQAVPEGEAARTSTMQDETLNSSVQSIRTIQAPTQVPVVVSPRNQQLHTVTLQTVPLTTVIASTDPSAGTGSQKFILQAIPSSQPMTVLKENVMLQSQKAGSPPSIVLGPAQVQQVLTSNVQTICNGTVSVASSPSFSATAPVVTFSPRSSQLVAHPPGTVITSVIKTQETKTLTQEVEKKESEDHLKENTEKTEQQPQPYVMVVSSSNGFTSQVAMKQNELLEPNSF
Chain of SPIB (Q01892 whole entry): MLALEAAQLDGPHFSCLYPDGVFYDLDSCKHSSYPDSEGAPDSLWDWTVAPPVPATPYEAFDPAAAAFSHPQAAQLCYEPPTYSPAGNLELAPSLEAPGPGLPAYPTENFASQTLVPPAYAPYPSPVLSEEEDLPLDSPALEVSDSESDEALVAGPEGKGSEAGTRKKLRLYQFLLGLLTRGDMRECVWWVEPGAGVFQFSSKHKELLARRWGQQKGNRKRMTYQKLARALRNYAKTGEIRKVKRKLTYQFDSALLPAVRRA

In the case of ATCGAC, the binding signal [1] is reported as 1.13 fold enrichment (6-mer frequency, TF over GST control), the binding signal [2] is reported as 1.11 fold enrichment (6-mer frequency, TF over GST control) and the binding signal [3] is reported as 1.17 fold enrichment (6-mer frequency, TF over GST control). For the same sequence, the binding signal [4] was 1.1 fold enrichment (6-mer frequency, TF over GST control), the binding signal [5] was 1.24 fold enrichment (6-mer frequency, TF over GST control) and the binding signal [6] was 1.12 fold enrichment (6-mer frequency, TF over GST control). For the same sequence, the binding signal [7] was 1.15 fold enrichment (6-mer frequency, TF over GST control), the binding signal [8] was 1.11 fold enrichment (6-mer frequency, TF over GST control) and the binding signal [9] was 1.27 fold enrichment (6-mer frequency, TF over GST control). For the same sequence, the binding signal [10] was 1.12 fold enrichment (6-mer frequency, TF over GST control), the binding signal [11] was 1.25 fold enrichment (6-mer frequency, TF over GST control) and the binding signal [12] was 1.16 fold enrichment (6-mer frequency, TF over GST control). For the same sequence, the binding signal [13] was 1.13 fold enrichment (6-mer frequency, TF over GST control), the binding signal [14] was 1.21 fold enrichment (6-mer frequency, TF over GST control) and the binding signal [15] was 1.26 fold enrichment (6-mer frequency, TF over GST control). For the same sequence, the binding signal [16] was 1.23 fold enrichment (6-mer frequency, TF over GST control), the binding signal [17] was 1.14 fold enrichment (6-mer frequency, TF over GST control) and the binding signal [18] was 1.11 fold enrichment (6-mer frequency, TF over GST control). The binding signal [19] was 1.16 fold enrichment (6-mer frequency, TF over GST control).
